Consider seven molecules from PubChem BioAssay (NCATS).

Each structure is given as a SMILES string. “And” between values parts separate entries of the source, which are not always exact repeats. Equal entries are not always repeated. Inconclusive results are not listed. The source made the active and inactive calls. Unless noted, calls follow the shape of the dose curve; as a rule, active = well fitted curve in the direction sought with a large enough effect; inconclusive = small, poorly fitted or top-dose-only effect, or another doubt; inactive = no such curve, though single readings can be large; an effect the other way counts as inactive or inconclusive.

Test [1] in a line: Cell Viability - Jurkat (AID 426;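 active = dose-dependent loss of cell ATP signal giving a full or clear fitted curve, ranked by lower potency value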; also: potency is read from the fitted curve at half-maximal effect). Conditions: qHTS. Put shortly: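 Jurkat (clone E6-1, human T-cell leukemia) cells, 5000/well in complete medium, were exposed to compound for 40 hr at 37 °C. Viability was read as intracellular ATP by CellTiter-Glo luminescence; AC50 came from Hill fits of concentration-response data.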
Test [2] is described as follows: Cell Viability - Hek293 (AID 427;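 active = compounds whose dose-response curve shows a full or clear partial loss of cell viability, called from curve shape rather than a numeric limit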;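 also: potency is read from the fitted curve at half-maximal effect; cells exposed to compound for 40 hours at 37 °C before reading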). Conditions: qHTS. In outline:
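HEK293 cells in complete medium were exposed to compound for 40 hr at 37 °C, then cellular ATP was read by CellTiter-Glo luminescence. Data were normalized to DMSO (basal) and 100 uM tamoxifen (100% inhibition), and AC50 came from Hill fits.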

The nature of test [3]: Cell Viability - SH-SY5Y (AID 544).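 Also: 0% = DMSO alone and -100% = 100 µM tamoxifen; nearly all actives have a fitted effect of over 55% in size.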 As to conditions: SH-SY5Y neuroblastoma cell viability; viability change, negative = cytotoxic: at 92.2 µM (top of the series). Put shortly: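 Human neuroblastoma SH-SY5Y cells (1500/well) in complete medium were exposed to compounds for 40 hr at 37 °C; intracellular ATP was then quantified by CellTiter-Glo luminescence after 20 min at room temperature. AC50 came from Hill-equation concentration-response fits.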

Test [4] in a line: Cell Viability - Mesenchymal (AID 546).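 Also: cells exposed to compound for 40 hours before reading; 0% = DMSO only and -100% = 100 µM tamoxifen.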 As to conditions: mesenchymal cells viability, qHTS; series mostly up to 91.7 µM. Put shortly:
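Normal human renal glomerulus-derived kidney mesenchymal cells, 1000 per well in complete medium, were treated with compounds for 40 hr at 37 °C. Viability was read as intracellular ATP by CellTiter-Glo luminescence; AC50 values came from Hill-equation fits of qHTS concentration-response data.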
(In qHTS, concentration-response curves come from the screen itself.)

The target of test [5] is Cytochrome P450 3A4 (Homo sapiens) (UniProt P08684). The experiment in a line: qHTS Assay for Inhibitors and Substrates of Cytochrome P450 3A4 (AID 884). Also: nearly all actives have a fitted effect of over 50% in size. Also: potency is read from the fitted curve at half-maximal effect. As to conditions: recombinant CYP3A4, Luciferin-PPXE luminescence; series mostly up to 57.1 µM. In outline:
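20 nM human CYP3A4 with 25 uM Luciferin-PPXE (at KM) in 200 mM KPO4, preincubated 10 min with compound; NADPH regeneration started a 60 min RT reaction. Luciferin detected by luminescence, normalized to 57 uM ketoconazole as full inhibition.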

Test [6] can be described thus: MultiTox-Fluor Cytotoxicity Assay - LYMP1-002 - Dead Cells (AID 960).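 Also: 0% = DMSO and 100% = tetraoctylammonium bromide; nearly all actives have a fitted effect of over 60% in size.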 Conditions: LYMP1-002 lymphoblastoid cells, dead-cell protease fluorescence; series mostly up to 46.1 µM. Put shortly: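 Human lymphoblastoid cells (LYMP1-002), 2500/well in complete medium, were exposed to compounds for 16 hr at 37 C. Dead-cell protease activity was read as bis-AAF-R110 fluorescence (Ex/Em 485/520), normalized to DMSO and 15 uM tetraoctylammonium bromide; AC50 from Hill fits.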

Test [7] is described as follows: Cell Viability - LYMP2-005 (AID 967).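 Also: plate controls were DMSO only for no effect and 92 µM tetraoctylammonium bromide control for full effect.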 Conditions: LYMP2-005 lymphoblastoid cell viability; series mostly up to 92.2 µM. Put shortly:
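LYMP2-005 human lymphoblastoid cells (2500/well) were treated with compounds for 24 h at 37 C. Intracellular ATP was then measured by CellTiter-Glo luminescence after 30 min at room temperature. AC50 values came from Hill-equation fits of qHTS concentration-response data.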

The nature of test [8]: Cell Viability - LYMP2-019 (AID 973).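 Also: 0% = DMSO alone and full effect = 92 µM tetraoctylammonium bromide; nearly all actives have a fitted effect of over 55% in size.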 As to conditions: LYMP2-019 lymphoblastoid cell line viability; series mostly up to 92.2 µM. In outline:
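Human lymphoblastoid cells were seeded at 2500 cells/well, preincubated 5 hr at 37 C, then exposed to compounds for 24 hr at 37 C in complete medium. Intracellular ATP was measured by CellTiter-Glo luminescence; AC50 from Hill fits.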

The nature of test [9]: Cell Viability - LYMP2-010 (AID 981). Also: % is scaled to controls: 0 for no effect and ±100 for the full control effect; nearly all actives have a fitted effect of over 55% in size. As to conditions: LYMP2-010 lymphoblastoid cell viability, qHTS; series mostly up to 92.2 µM. Put shortly:
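Human lymphoblastoid LYMP2-010 cells (2500/well) were preincubated 5 hr at 37 C, then exposed to compounds for 24 hr at 37 C in complete medium. Intracellular ATP was measured by CellTiter-Glo luminescence after 30 min at room temperature; AC50 from Hill-fitted concentration-response.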

A short description of test [10]: Cell Viability - LYMP2-024 (AID 988).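 Also: plate controls were DMSO only for no effect and 92 µM tetraoctylammonium bromide for full effect; nearly all actives have a fitted effect of over 60% in size.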 As to conditions: LYMP2-024 lymphoblastoid cell viability; series mostly up to 92.2 µM. Put shortly: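 Human lymphoblastoid cells (2500/well) in complete medium were preincubated 5 hr at 37 C, then exposed to compounds for 24 hr at 37 C. Intracellular ATP was read by CellTiter-Glo luminescence; AC50 from Hill-equation fits of concentration-response data.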

A short description of test [11]: Cell Viability - LYMP2-026 (AID 989). Also: % is scaled to controls: 0 for no effect and ±100 for the full control effect; nearly all actives have a fitted effect of over 50% in size. As to conditions: LYMP2-026 lymphoblastoid cell viability, qHTS; series mostly up to 92.2 µM. Put shortly: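 Human lymphoblastoid cells (2500/well) in complete medium were preincubated 5 hr at 37 C, then exposed to compounds for 24 hr at 37 C. Cellular ATP was read by CellTiter-Glo luminescence; AC50 from Hill-equation fits of concentration-response data.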

Test [12] is described as follows: Cell Viability - LYMP1-002 - Assay at 40 hr (AID 994).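 Also: 0% = DMSO only and full inhibition = 92 µM tetraoctylammonium bromide; nearly all actives have a fitted effect of over 60% in size.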 Conditions: LYMP1-002 lymphoblastoid cell viability; series mostly up to 92.2 µM. Put shortly:
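Human lymphoblastoid cells, 2500/well in complete medium, were preincubated 5 hr at 37 C, then exposed to compounds for 40 hr at 37 C. Intracellular ATP was read by CellTiter-Glo luminescence after 30 min at room temperature; AC50 from Hill-equation fits.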

Test [13] deals with Peroxisome proliferator-activated receptor gamma (Homo sapiens) (UniProt P37231). The experiment in a line: qHTS assay for small molecule agonists of peroxisome proliferator-activated receptor gamma signaling (AID 588536; active = well fitted curve in the direction sought with a large enough effect in the signal ratio, with a control signal flat, not every such curve was filed as active; the % refers to the signal ratio;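 also: 0% = DMSO basal wells and 100% = rosiglitazone at 2 µM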). Conditions: HEK293 PPARg-UAS-bla, beta-lactamase ratio, 16 h, percent of rosiglitazone response, DMSO as zero; series mostly up to 76.7 µM. Put shortly: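 GeneBLAzer PPAR-gamma-UAS-bla HEK293 cells in 1% charcoal/dextran-treated FBS medium were treated 16 h at 37 C with compounds. Beta-lactamase activity was read by CCF4 ratio (460/530 nm). Response was normalized to 2 uM rosiglitazone (100%) and DMSO, then Hill-fitted for EC50 and efficacy.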

Test [14] in a line: qHTS assay for small molecule agonists of retinoid X receptor alpha signaling (AID 588544; calls by dose curve). Conditions: HEK293T RXRa-UAS-bla, beta-lactamase reporter, 18 h; 530 nm emission.
The target of test [15] is Retinoic acid receptor RXR-alpha (Homo sapiens) (UniProt P19793). The description is as above. As to conditions: HEK293T RXRa-UAS-bla, beta-lactamase reporter, 18 h; series mostly up to 76.7 µM.
Test [16] has as its target Thyroid hormone receptor beta (Homo sapiens) (UniProt P10828). The experiment in a line: qHTS assay for small molecule agonists of thyroid hormone receptor beta signaling (AID 588545; calls by dose curve;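 also: 0% = DMSO only and 100% = 10 nM T3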). Conditions: TR-UAS-bla GripTite HEK 293, beta-lactamase ratio, agonist mode, 18 h; series mostly up to 76.7 µM. In outline: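 TR-UAS-bla GripTite HEK 293 cells (2500/well, medium with 2% charcoal/dextran FBS) were treated in agonist mode for 18 h at 37 C, titrated. Beta-lactamase was read by CCF4 ratio after 2 h; normalized to 10 nM T3 (100%) and DMSO, Hill-fitted for EC50 and efficacy.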

A short description of test [17]: qHTS assay for small molecule antagonists of retinoid X receptor alpha signaling (AID 588546).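 Also: cells stimulated with 9-cis-retinoic acid as agonist; % is scaled to controls: 0 for no effect and ±100 for the full control effect.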 As to conditions: HEK293T RXRa-UAS-bla, beta-lactamase ratio, antagonist mode; measured here: W530 green channel, cytotoxicity proxy. In outline:
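Beta-lactamase reporter inhibition, read as CCF4 fluorescence ratio (ex 405, em 460/530 nm) after 2 h at RT. HEK293T UAS-bla cells, 2500/well, were stimulated with 9-cis-RA at 500 or 100 nM final alongside test compound for 18 h at 37 C.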

Test [18] concerns the target Tumor necrosis factor (Homo sapiens) (UniProt P01375). The experiment in a line: qHTS assay to identify small molecules that stimulate Tumor Necrosis Factor-alpha (TNF-alpha) secretion (AID 651757; active = well fitted curve in the direction sought with a large enough effect in the signal ratio; the % refers to the signal ratio; also: 0% is about no effect). Conditions: Human cells, HTRF 665/615 ratio; series mostly up to 92.2 µM. Put shortly: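 THP-1 cells were exposed to compounds for 17 hrs at 37 C, after which secreted TNF-alpha was measured by homogeneous HTRF (TR-FRET) using cryptate- and XL665-labeled anti-TNF-alpha antibodies, read after 3 hr at room temperature.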

The nature of test [19]: qHTS assay for small molecule antagonists of the retinoid-related orphan receptor gamma (ROR-gamma) signaling pathway - cell viability counter screen (AID 720652; active = well fitted curve in the direction sought with a large enough effect in the repeat runs; an effect the other way counts as inactive or inconclusive;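 also: CHO reporter cells with doxycycline-induced ROR-gamma expression; compound exposure lasted 16 hr before ATP read; % is scaled to controls: 0 for no effect and ±100 for the full control effect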). As to conditions: RORgamma reporter cell line viability counter screen; series mostly up to 92.2 µM. In outline: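 Counter screen in CHO cells carrying TET-inducible ROR-gamma and an ROR response element-luciferase reporter; cells plated 5 hr, compound pinned, doxycycline added, then 16 hr at 37 C. Viability read as intracellular ATP by CellTiter-Glo luminescence.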

Test [20] has as its target Nuclear receptor subfamily 1 group I member 2 (Rattus norvegicus) (UniProt Q9R1A7). The test is described as follows: qHTS assay for small molecule activators of the rat pregnane X receptor (rPXR) signaling pathway (AID 651751; call rule not given here; also: 0% is about no effect). Conditions: rPXR reporter cells, luciferase (One-Glo), 24 h.

Sequence of Peroxisome proliferator-activated receptor gamma (Homo sapiens) (P37231 whole entry, looked up): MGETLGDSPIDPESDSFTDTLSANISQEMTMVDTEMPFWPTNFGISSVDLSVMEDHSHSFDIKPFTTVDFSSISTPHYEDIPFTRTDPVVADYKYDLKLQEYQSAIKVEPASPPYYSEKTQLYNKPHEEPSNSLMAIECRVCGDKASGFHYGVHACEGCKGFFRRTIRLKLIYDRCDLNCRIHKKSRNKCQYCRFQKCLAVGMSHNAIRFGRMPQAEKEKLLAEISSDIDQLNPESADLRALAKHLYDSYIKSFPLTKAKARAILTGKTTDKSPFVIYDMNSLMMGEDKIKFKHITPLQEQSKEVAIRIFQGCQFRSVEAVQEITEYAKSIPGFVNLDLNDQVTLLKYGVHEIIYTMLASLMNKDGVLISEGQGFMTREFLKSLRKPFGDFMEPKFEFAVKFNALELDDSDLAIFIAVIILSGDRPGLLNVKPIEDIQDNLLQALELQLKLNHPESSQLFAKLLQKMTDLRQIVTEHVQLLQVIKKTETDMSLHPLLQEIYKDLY
Sequence of Thyroid hormone receptor beta (Homo sapiens) (P10828 whole entry, looked up): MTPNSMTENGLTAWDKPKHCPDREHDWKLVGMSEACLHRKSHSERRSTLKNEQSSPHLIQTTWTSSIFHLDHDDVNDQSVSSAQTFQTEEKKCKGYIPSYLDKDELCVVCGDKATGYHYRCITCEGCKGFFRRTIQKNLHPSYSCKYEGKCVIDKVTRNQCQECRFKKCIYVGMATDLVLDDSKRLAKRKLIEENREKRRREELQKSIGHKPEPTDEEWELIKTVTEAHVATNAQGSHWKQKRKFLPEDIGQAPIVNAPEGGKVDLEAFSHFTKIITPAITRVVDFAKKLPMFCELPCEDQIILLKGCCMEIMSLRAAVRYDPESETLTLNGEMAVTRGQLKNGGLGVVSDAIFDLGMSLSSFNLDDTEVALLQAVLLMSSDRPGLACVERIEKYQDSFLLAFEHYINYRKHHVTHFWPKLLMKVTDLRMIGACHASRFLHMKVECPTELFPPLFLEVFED
Sequence of Cytochrome P450 3A4 (Homo sapiens) (P08684 whole entry, looked up): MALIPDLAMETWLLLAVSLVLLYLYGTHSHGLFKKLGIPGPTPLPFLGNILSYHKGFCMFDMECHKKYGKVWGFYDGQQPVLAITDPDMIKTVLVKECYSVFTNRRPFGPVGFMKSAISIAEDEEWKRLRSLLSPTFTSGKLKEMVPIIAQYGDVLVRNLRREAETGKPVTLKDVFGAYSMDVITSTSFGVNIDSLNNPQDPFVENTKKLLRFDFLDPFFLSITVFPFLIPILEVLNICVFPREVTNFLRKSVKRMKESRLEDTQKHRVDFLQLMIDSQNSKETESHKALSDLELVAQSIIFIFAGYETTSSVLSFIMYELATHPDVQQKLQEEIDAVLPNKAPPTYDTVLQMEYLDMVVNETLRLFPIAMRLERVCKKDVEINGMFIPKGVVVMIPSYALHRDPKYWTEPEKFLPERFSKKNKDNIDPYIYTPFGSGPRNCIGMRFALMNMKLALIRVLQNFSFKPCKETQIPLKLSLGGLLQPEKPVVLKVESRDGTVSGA
Sequence of Retinoic acid receptor RXR-alpha (Homo sapiens) (P19793 whole entry, looked up): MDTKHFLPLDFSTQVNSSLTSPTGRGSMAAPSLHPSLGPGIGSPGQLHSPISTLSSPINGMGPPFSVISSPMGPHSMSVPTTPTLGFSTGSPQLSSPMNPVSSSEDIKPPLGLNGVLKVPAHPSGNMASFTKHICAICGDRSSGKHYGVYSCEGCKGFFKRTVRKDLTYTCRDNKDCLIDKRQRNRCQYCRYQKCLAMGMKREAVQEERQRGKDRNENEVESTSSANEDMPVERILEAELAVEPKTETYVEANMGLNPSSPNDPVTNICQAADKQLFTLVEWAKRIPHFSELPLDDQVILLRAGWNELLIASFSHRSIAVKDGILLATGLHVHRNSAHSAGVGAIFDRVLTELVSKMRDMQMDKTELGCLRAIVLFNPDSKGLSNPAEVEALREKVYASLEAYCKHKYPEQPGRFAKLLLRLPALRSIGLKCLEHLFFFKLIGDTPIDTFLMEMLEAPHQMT
Sequence of Nuclear receptor subfamily 1 group I member 2 (Rattus norvegicus) (Q9R1A7 whole entry, looked up): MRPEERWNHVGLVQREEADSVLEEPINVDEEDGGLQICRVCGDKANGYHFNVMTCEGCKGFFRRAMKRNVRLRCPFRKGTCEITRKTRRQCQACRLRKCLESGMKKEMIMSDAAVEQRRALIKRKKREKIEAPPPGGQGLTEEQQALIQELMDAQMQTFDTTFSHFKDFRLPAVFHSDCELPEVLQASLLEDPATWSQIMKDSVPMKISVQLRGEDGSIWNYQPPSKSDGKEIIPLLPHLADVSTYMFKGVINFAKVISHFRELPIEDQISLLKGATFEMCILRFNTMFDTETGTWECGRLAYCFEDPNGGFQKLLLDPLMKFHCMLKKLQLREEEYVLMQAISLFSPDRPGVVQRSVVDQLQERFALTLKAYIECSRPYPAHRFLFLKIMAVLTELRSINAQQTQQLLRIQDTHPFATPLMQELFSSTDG
Sequence of Tumor necrosis factor (Homo sapiens) (P01375 whole entry, looked up): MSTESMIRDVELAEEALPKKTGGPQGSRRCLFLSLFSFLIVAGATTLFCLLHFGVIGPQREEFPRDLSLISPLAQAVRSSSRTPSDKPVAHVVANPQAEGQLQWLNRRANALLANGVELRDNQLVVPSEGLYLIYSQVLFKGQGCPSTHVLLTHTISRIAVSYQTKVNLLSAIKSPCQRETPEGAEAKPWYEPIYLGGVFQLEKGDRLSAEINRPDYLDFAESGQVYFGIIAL

On to `O=S(=O)(Cl)c1ccccc1`, for which the Potency in [1] and in [2] was > 92 µM (inactive) throughout. For the same molecule, the viability change, negative = cytotoxic in test [3] was -100% (active). Moreover, the Potency entry in test [4], in test [5], in test [6], in test [7], in test [8] and in test [9] was “inactive” throughout. Also, the Potency result in test [10], in test [11], in test [12], in test [16] and in test [19] was “inactive” in each case. The result in test [13], in test [15] and in test [18] was inactive. The max response in [14] is -12.3%; in [17], 25.3% and -4.13%; in [20], -0.19% (inactive) and -2.18% (inactive).
Consider `S=c1[nH]c2ccccc2[nH]1`, for which the results for the Potency in test [1], in test [2] and in test [5] were > 92 µM (inactive), > 92 µM (inactive) and 10 µM (active), respectively. The Potency result in [3], in test [6], in test [7], in test [8], in [9] and in test [10] was “inactive” each time. Also, the Potency entry in [11], in test [12], in test [16] and in test [19] was “inactive” throughout. The result in test [13] and in test [15] was inactive. For the same molecule, the max response in test [14] is 8.12%; in test [17], -17.8%; in test [20], -7.5% (inactive).
In the case of `Clc1cccc2ccccc12`, the Potency in [1] and in test [2] was > 92 µM (inactive) throughout. Also, the Potency result in test [3], in test [4], in [5], in test [6], in test [7] and in test [8] was “inactive” each time. The Potency entry in [9], in test [10], in test [11], in test [12], in test [16] and in test [19] was “inactive” each time. The max response is 0.056% in test [14], -3.08% in [17] and 3.21% (inactive) in test [20]. In addition, the molecule was called inactive in test [15] and in test [18].
With `Nc1cc(Cl)cc(C(=O)O)c1Cl`, the Potency in test [1] and in test [2] was > 92 µM (inactive) in each case. Besides, the Potency result in [3], in [4], in test [6], in test [7], in [8] and in test [9] was “inactive” in each case. Further, the Potency result in [10], in test [11], in [12], in test [16] and in [19] was “inactive” throughout. For the same molecule, the outcome in test [13], in [15] and in [18] was inactive. In addition, the max response was -12.3% and -7.66% in [14]; 0.823% and -3.03% in test [17]; 3.15% (inactive) and -3.28% (inactive) in test [20].
As to `Cc1ccc(N=C=O)cc1N=C=O`, the Potency was > 92 µM (inactive) in [1], > 92 µM (inactive) in test [2] and 15.8 µM (active) in [5]. Besides, the Potency result in test [3], in [4], in test [6], in [7], in test [8] and in [9] was “inactive” in each case. Besides, the Potency result in test [10], in test [11], in [12], in test [16] and in test [19] was “inactive” throughout. Moreover, the result in [13] and in test [15] was inactive. Also, the max response is -4.25% and -19.3% in test [14]; 4.82% and -6.24% in [17]; 5.64% (inactive) and 2.33% (inactive) in [20].
For the molecule `CN(C)c1ccccc1`, the Potency in test [1] and in test [2] was > 92 µM (inactive) each time. For the same molecule, the Potency result in test [3], in [4], in [5], in [6], in test [7] and in test [8] was “inactive” throughout. Also, the Potency result in test [9], in test [10], in test [11], in test [12], in test [16] and in [19] was “inactive” throughout. Moreover, the max response was -3.38% in test [14], 5.14% in [17] and -6.91% (inactive) in [20]. Moreover, the molecule was classed as inactive in [15] and in test [18].
For the molecule `CCC[N+](=O)[O-]`, the Potency in test [1] and in [2] was > 92 µM (inactive) each time. The Potency result in test [3], in [4], in test [5], in test [6], in test [7] and in test [8] was “inactive” throughout. Moreover, the Potency result in test [9], in test [10], in [11], in [12], in [16] and in test [19] was “inactive” each time. Besides, the outcome in [13], in test [15] and in [18] was inactive. For the same molecule, the max response in test [14] was -16.6%; in [20], 7.37% (inactive).
